For 16 molecules, potency estimated from few doses results are on record in article PMC11062922 (Nature Chemical Biology, 2023).

Molecules are shown by their SMILES. Read-outs that look alike come from different tables or passages of the source.

What all share (design): species or system human, MV4-11 + K-562 + COLO205 + SK-N-BE2 + OVCAR-8
Assay [1] concerns ABL1. The settings on record: read-out: apparent Kd; compound concentrations:100 nM and 1000 nM (sheet 'Samples'); n = 1.
Assay [2] relates to ABL2. Conditions: read-out: apparent Kd, n = 1.
Assay [3] relates to ACVR1B. The settings on record: read-out: apparent Kd, n = 1.
Assay [4] concerns BTK. The settings on record: read-out: apparent Kd; compound concentrations:100 nM and 1000 nM (sheet 'Samples'); n = 1.
Assay [5] relates to CIT. Conditions: read-out: apparent Kd, n = 1.
The test system of assay [6] is EPHB1. The settings on record: read-out: apparent Kd; compound concentrations:100 nM and 1000 nM (sheet 'Samples'); n = 1.
Assay [7] has as its system LCK. The settings on record: read-out: apparent Kd; compound concentrations:100 nM and 1000 nM (sheet 'Samples'); n = 1.
Assay [8] deals with MAPK14. Conditions: read-out: apparent Kd; compound concentrations:100 nM and 1000 nM (sheet 'Samples'); n = 1.
For assay [9], the system named is PTK6. Conditions: read-out: apparent Kd, n = 1.
In assay [10] the test system is RPS6KA3. The settings on record: read-out: apparent Kd, n = 1.
In assay [11] the test system is IRAK3. Conditions: read-out: apparent Kd, n = 1.
The subject of assay [12] is MAP3K11. Conditions: read-out: apparent Kd, n = 1.
Assay [13] has as its system PIK3CD. Conditions: read-out: apparent Kd, n = 1.
In assay [14] the test system is PRKCA. Conditions: read-out: apparent Kd, n = 1.
The test system of assay [15] is CDC42BPB. The settings on record: read-out: apparent Kd, compound concentrations: 100 nM and 1000 nM (sheet 'Samples'), n = 1.
For assay [16], the system named is NUAK2. Conditions: read-out: apparent Kd, compound concentrations: 100 nM and 1000 nM (sheet 'Samples'), n = 1.
In assay [17] the test system is RPS6KB1. Conditions: read-out: apparent Kd; compound concentrations: 100 nM and 1000 nM (sheet 'Samples'), CATDS: 8.2773531247457094E-2; n = 1.
The subject of assay [18] is AURKB. Conditions: read-out: apparent Kd, n = 1.
The subject of assay [19] is TTK. The settings on record: read-out: apparent Kd, n = 1.
The test system of assay [20] is PAK6. Conditions: read-out: apparent Kd, compound concentrations: 100 nM and 1000 nM (sheet 'Samples'), n = 1.
Where [21] appears, read: compound concentrations:100 nM and 1000 nM (sheet 'Samples').

Take `Cc1ccc2c(-c3ccncc3)c(-c3ccc(F)cc3)nn2c1.Cl` [GW461484A]: the potency estimated from few doses was 1220 nM in [1]; 571 nM in assay [2] (setting [21]); 696 nM in assay [3] (setting [21]); 801 nM in assay [4]; 2120 nM in assay [5] (setting [21]); 384 nM in assay [6]. For the same molecule, the potency estimated from few doses in assay [7] is 730 nM; in assay [8], 465 nM; in [9] (setting [21]) it was 871 nM; in [10] (setting [21]), 1950 nM.
Regarding `Cc1cccc(Nc2nc(N[C@H]3CCNC3)ncc2C(N)=O)c1.Cl` [GSK2197149A], the potency estimated from few doses is 1280 nM in assay [11] (setting [21]), 1330 nM in [12] (setting [21]), 10.5 nM in [13] (setting [21]) and 437 nM in [14] (setting [21]).
For `Cl.Cl.NC(CNC(=O)c1cc(Br)c(-c2ccnc3[nH]ccc23)s1)c1ccccc1.NC(CNC(=O)c1cc(Br)c(-c2ccnc3[nH]ccc23)s1)c1ccccc1` (stereo not shown) [GSK1322949A], the potency estimated from few doses in assay [15] (CATDS: 4.7345157694920897E-2) was 499 nM; in [16] (CATDS: 3.0654913086493301E-2), 1150 nM.
`COc1cc(Nc2nccc(-c3cnn4ncccc34)n2)cc(OC)c1` [GW801372X]: the potency estimated from few doses in assay [11] (compound concentrations: 100 nM and 1000 nM (sheet 'Samples'), CATDS: 2.51875293793523E-2) is 553 nM; in assay [12] (compound concentrations: 100 nM and 1000 nM (sheet 'Samples'), CATDS: 1.8293530288082401E-2), 1660 nM; in assay [13] (compound concentrations: 100 nM and 1000 nM (sheet 'Samples'), CATDS: 4.4256260948390198E-2) it was 135 nM.
As to `COc1cc(Nc2nccc(N3CCC(NC(=O)c4cccc(NC(C)=O)c4)C3)n2)cc(OC)c1OC` (stereo not shown) [GSK1379754A], the potency estimated from few doses in assay [11] (compound concentrations: 100 nM and 1000 nM (sheet 'Samples'), CATDS: 0.18683076270721999) was 372 nM; in [17] it was 1830 nM.
Take `c1ccc(-c2n[nH]cc2Nc2ccnc3ccccc23)nc1` [GW694077X]: the potency estimated from few doses is 57.6 nM in assay [11] (compound concentrations: 100 nM and 1000 nM (sheet 'Samples'), CATDS: 9.0170551839232005E-2); 148 nM in [13] (compound concentrations: 100 nM and 1000 nM (sheet 'Samples'), CATDS: 5.6537253255213298E-2).
Consider `CS(=O)(=O)Nc1ccc(-c2ccnc3[nH]ccc23)cc1` [GSK993273A], for which the potency estimated from few doses in assay [13] (setting [21]) is 183 nM.
As for `CNc1cc(-c2ccc3c(N)n[nH]c3c2)nc(N)n1` [GSK2224810A], the potency estimated from few doses in assay [3] (setting [21]) is 361 nM; in assay [6] it was 1180 nM; in assay [13] (setting [21]), 83.4 nM.
Regarding `CN(C)CCNC(=O)Nc1ccc(N(C)c2ccnc(Nc3ccc(CS(C)(=O)=O)cc3)n2)cc1.Cl` [GW830900A], the potency estimated from few doses was 387 nM in [18] (setting [21]) and 2150 nM in [19] (setting [21]).
On to `O=C(O)C(F)(F)F.O=c1[nH]ccc2nc(N[C@@H]3CCNC3)nc(Nc3ccc4c(c3)S(=O)(=O)CC4)c12` [GSK2181306A], for which the potency estimated from few doses in assay [18] (compound concentrations: 100 nM and 1000 nM (sheet 'Samples'), CATDS: 8.4552521896549809E-3) is 1530 nM; in assay [15] (CATDS: 8.6780352700712906E-3), 1380 nM; in [16] (CATDS: 1.3760463216936501E-2), 376 nM; in [20] (CATDS: 8.7541295114789697E-3), 1330 nM; in assay [14] (compound concentrations: 100 nM and 1000 nM (sheet 'Samples'), CATDS: 1.32180266874378E-2), 412 nM; in assay [10] (compound concentrations: 100 nM and 1000 nM (sheet 'Samples'), CATDS: 9.3639610273777898E-3) it was 1050 nM.
On to `NCC(NC(=O)c1cc(-c2cn[nH]c2)c(-c2ccnc3[nH]ccc23)s1)c1ccccc1.NCC(NC(=O)c1cc(-c2cn[nH]c2)c(-c2ccnc3[nH]ccc23)s1)c1ccccc1.O=C(O)C(F)(F)F.O=C(O)C(F)(F)F` (stereo not shown) [GSK1325775A], for which the potency estimated from few doses was 1020 nM in [3] (compound concentrations: 100 nM and 1000 nM (sheet 'Samples'), CATDS: 3.7153250837812998E-2); 29.3 nM in [15] (CATDS: 0.23472145831324301); 719 nM in assay [5] (compound concentrations: 100 nM and 1000 nM (sheet 'Samples'), CATDS: 4.2305109651231403E-2).
As to `CCn1c(-c2cccnc2O)nc2cnccc21` [SB-736715], the potency estimated from few doses is 889 nM in assay [3] (compound concentrations: 100 nM and 1000 nM (sheet 'Samples'), CATDS: 1.8200726561527599E-2); 1280 nM in assay [11] (compound concentrations: 100 nM and 1000 nM (sheet 'Samples'), CATDS: 1.50971530533868E-2); 84.5 nM in assay [13] (compound concentrations: 100 nM and 1000 nM (sheet 'Samples'), CATDS: 9.8292238183885799E-2); 1160 nM in [19] (compound concentrations: 100 nM and 1000 nM (sheet 'Samples'), CATDS: 1.5814183064690599E-2).
As for `Cc1n[nH]c2cc(Nc3ccnc(Nc4cccc(CN5CCOCC5)c4)n3)ccc12` [GW682569X], the potency estimated from few doses was 348 nM in assay [11] (compound concentrations: 100 nM and 1000 nM (sheet 'Samples'), CATDS: 0.17881857649065999); 121 nM in [13] (compound concentrations: 100 nM and 1000 nM (sheet 'Samples'), CATDS: 0.35370860335397603).
On to `Cc1ccccc1-n1ncc(C(=O)c2ccccc2)c1N` [RO1151248-000], for which the potency estimated from few doses was 630 nM in [2] (compound concentrations: 100 nM and 1000 nM (sheet 'Samples'), CATDS: 2.8713823072650399E-2); 184 nM in assay [13] (compound concentrations: 100 nM and 1000 nM (sheet 'Samples'), CATDS: 6.44780865676087E-2); 1160 nM in [9] (compound concentrations: 100 nM and 1000 nM (sheet 'Samples'), CATDS: 2.16089189660327E-2).
`CC(=O)N[C@@H](Cc1ccc(OP(=O)(O)O)cc1)C(=O)N[C@H]1CCC(=O)N2CCC[C@@H](C(=O)NCc3ccc(Cl)cc3)N2C1=O` [RO0325308-000]: the values for the potency estimated from few doses in assay [2] (setting [21]), in assay [6] and in [11] (setting [21]) were 60.3 nM, 71.6 nM and 1530 nM, respectively.
Consider `O=C(O)C(F)(F)F.O=C(O)C(F)(F)F.O=c1[nH]ccc2nc(N[C@@H]3CCCNC3)nc(Nc3ccc(S(=O)(=O)N4CCOCC4)cc3)c12.O=c1[nH]ccc2nc(N[C@@H]3CCCNC3)nc(Nc3ccc(S(=O)(=O)N4CCOCC4)cc3)c12` [GSK2177277A], for which the potency estimated from few doses in [18] (compound concentrations: 100 nM and 1000 nM (sheet 'Samples'), CATDS: 9.0566947478628902E-3) was 373 nM; in [15] (CATDS: 1.0245441654914001E-2), 255 nM; in assay [12] (compound concentrations: 100 nM and 1000 nM (sheet 'Samples'), CATDS: 9.6570166700827697E-3) it was 305 nM; in [16] (CATDS: 4.5069810988754302E-2), 13.3 nM; in [20] (CATDS: 6.8069472857734698E-3), 1140 nM; in assay [14] (compound concentrations: 100 nM and 1000 nM (sheet 'Samples'), CATDS: 8.97994124779509E-3) it was 383 nM. Moreover, the potency estimated from few doses is 573 nM in [10] (compound concentrations: 100 nM and 1000 nM (sheet 'Samples'), CATDS: 8.0041967490872001E-3); 1950 nM in assay [19] (compound concentrations: 100 nM and 1000 nM (sheet 'Samples'), CATDS: 6.1777236356659101E-3).
